The source of these data is PubChem BioAssay (Tox21).

Structures are written as SMILES. Values without a mark were called inactive. Records with an inconclusive call do not appear. Active and inactive are the calls of the source. Unless noted, calls follow the shape of the dose curve; as a rule, active = well fitted curve in the direction sought with a large enough effect in the repeat runs; inconclusive = weak or mixed curves; inactive = no such curve, though single readings can be large; an effect the other way counts as inactive or inconclusive.

A short description of test [1]: qHTS assay to identify small molecule agonists of the estrogen receptor alpha (ER-alpha) signaling pathway in the presence of an antagonist - cell viability counter screen (AID 1259386).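 Also: series mostly up to about 92 µM; cells exposed to compounds for 22 h at 37 °C before the viability read; nearly all actives have a fitted effect of over 30% in size.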 The method in brief: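 The test measures whether compounds kill ER-alpha reporter cells (VM7Luc4E2) under antagonist co-treatment (ICI-182,780, 10.0nM). Fluorescence from CellTiter-Fluor is read after a 22hr exposure.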
A general note: qHTS replaces the single test concentration by a dilution series.

Test [2] concerns the target Progesterone receptor (Homo sapiens) (UniProt P06401). The experiment in a line: qHTS assay to identify small molecule agonists of the progesterone receptor (PR) signaling pathway (AID 1346784; calls by dose curve; also: nearly all actives have a fitted effect of over 30% in size). The method in brief: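 Agonist qHTS: compounds pinned onto 3,000 PR-UAS-bla HEK 293T cells per well in charcoal-stripped serum medium, 16hr at 37C, then beta-lactamase activity measured by LiveBLAzer FRET fluorescence after 2 hours at room temperature.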

Test [3] shares this target. The experiment in a line: qHTS assay to identify small molecule antagonists of the progesterone receptor (PR) signaling pathway (AID 1346795; active = well fitted inhibition curve with a large enough effect in the signal ratio in the repeat runs, not every such curve was filed as active; the % refers to the signal ratio). The method in brief:
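Antagonist mode with agonist R5020 at 1 nM final and 16 hr incubation at 37C. Reporter was beta-lactamase driven by UAS in HEK293T (PR-UAS-bla), 2% charcoal-stripped serum; signal from LiveBLAzer FRET substrate, 2 hr at room temperature.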

Test [4] in a line: qHTS assay to identify small molecule antagonists of the progesterone receptor (PR) signaling pathway - cell viability counter screen (AID 1346798). Also: nearly all actives have a fitted effect of over 50% in size. Also: potency is read from the fitted curve at half-maximal effect. In outline:
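Cytotoxicity read as CellTiter-Glo luminescence (30 min, room temperature) in the same wells as the beta-lactamase readout. HEK293T PR-UAS-bla cells in charcoal-stripped 2% FBS received compound and R5020, then 16 h at 37C, 5% CO2.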

A short description of test [5]: qHTS assay to identify small molecule agonists of the progesterone receptor (PR) signaling pathway - cell viability counter screen (AID 1346799; calls by dose curve; also: nearly all actives have a fitted effect of over 45% in size). In outline: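 Cytotoxicity measured by CellTiter-Glo luminescence (30 min, RT) in the same wells as the PR beta-lactamase agonist read. Those HEK293T cells had 16 h compound treatment at 37 C in 2% charcoal-stripped FBS medium.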

A short description of test [6]: qHTS assay to identify small molecule antagonists of the TGF-beta/Smad signaling pathway - cell viability counter screen (AID 1346824). Also: nearly all actives have a fitted effect of over 50% in size. The method in brief: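 SBE-bla HEK 293T cells, incubated overnight, then compound plus 0.25 ng/mL TGF-beta1 (stock added) for 5 hr at 37 C. Viability was read in the same wells by CellTiter-Glo luminescence after 30 min at room temperature.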

Test [7] can be described thus: qHTS assay to identify small molecule agonists of the TGF-beta/Smad signaling pathway (AID 1346859; active = well fitted activation curve with a large enough effect in the signal ratio in the repeat runs, not every such curve was filed as active; the % refers to the signal ratio; also: series mostly up to about 77 µM). In outline:
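Fluorescence (ex 405 nm; em 460 and 530 nm) was read 2 h after LiveBLAzer FRET substrate at RT. The preceding compound treatment of overnight-plated SBE-bla HEK293T cells lasted 5 h at 37 C.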

A short description of test [8]: Human pregnane X receptor (PXR) small molecule agonists, qHTS cell viability counter screen (AID 1346977). Also: nearly all actives have a fitted effect of over 50% in size. In outline:
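Same-well viability read: CellTiter-Fluor added after 23 hr compound exposure, fluorescence measured 1 hr later. Cells were PXR-Luc HepG2 seeded at 2,000/well in 5% charcoal-stripped FBS medium, rested 5 hr before dosing at 37 C.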

Test [9] is described as follows: Caspase-3/7 induction in HepG2 cells by small molecules, qHTS assay (AID 1346978). Also: nearly all actives have a fitted effect of over 15% in size. The method in brief:
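Wild-type HepG2 cells, 2,000/well, settled 5 hr at 37 C and 5% CO2, then compound-treated for 17 hr; caspase-3/7 activity read by luminescent Caspase-Glo 3/7 after 30 min at room temperature.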

A short description of test [10]: Caspase-3/7 induction in CHO-K1 cells by small molecules, qHTS cell viability counter screen (AID 1346979). Also: nearly all actives have a fitted effect of over 35% in size. In outline:
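Cytotoxicity counter screen: CellTiter-Fluor added to compound-treated wild-type CHO-K1 cells at 16 h (37C, 5% CO2), fluorescence measured 1 h later; same wells as caspase-3/7 measurement.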

Test [11] in a line: Caspase-3/7 induction in CHO-K1 cells by small molecules, qHTS assay (AID 1346980). Also: nearly all actives have a fitted effect of over 15% in size. The method in brief:
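Wild-type CHO-K1 cells exposed to compounds for 17hr at 37 C, 5% CO2. Caspase-3/7 activity then measured by Caspase-Glo 3/7 luminescence after 30min at room temperature.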

Test [12] in a line: Caspase-3/7 induction in HepG2 cells by small molecules, qHTS cell viability counter screen (AID 1346981). Also: series mostly up to about 92 µM; nearly all actives have a fitted effect of over 30% in size. In outline:
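Treatment of HepG2 cells with DMSO-delivered compounds ran 16 hr at 37 C following a 5-hr pre-incubation of 2,000 cells/well. CellTiter-Fluor fluorescence, read after 1 hr, served as the viability measure in a qHTS format.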

Test [13] has as its target Nuclear receptor subfamily 1 group I member 2 (Homo sapiens) (UniProt O75469). The experiment in a line: Human pregnane X receptor (PXR) small molecule agonists, qHTS assay (AID 1346982). Also: nearly all actives have a fitted effect of over 35% in size. In outline: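 Stable HepG2 line reporting PXR-mediated CYP3A4 expression via luciferase. Treatment: 24 hr with compounds in DMSO at 37 C. Detection: ONE-Glo luminescence.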
For test [14], the target named is Nuclear receptor subfamily 1 group I member 2 (Rattus norvegicus) (UniProt Q9R1A7). The experiment in a line: Rat pregnane X receptor (rPXR) activation by small molecules, qHTS assay (AID 1346983). Also: nearly all actives have a fitted effect of over 20% in size. The following applies: rPXR luciferase reporter cells, One-Glo luminescence, 24 h; max activation: active compounds read high. In outline: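 Cell-based rPXR activation assay: rPXR cells, 2,000 per well, rested 5hr at 37 C, then exposed to compounds in DMSO for 24 hr at 37 C. Luciferase activity read by One-Glo luminescence after 30 min at room temperature.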

The target of test [15] is Nuclear receptor subfamily 1 group I member 2 (Homo sapiens) (UniProt O75469). The experiment in a line: CYP3A4 induction through human pregnane X receptor (PXR) by small molecules, qHTS assay (AID 1346984). Also: nearly all actives have a fitted effect of over 40% in size. The method in brief:
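After 24 h at 37C with compound, DPX-2 cells (HepG2, co-transfected PXR response element and CYP3A4 promoter-luciferase) got 3uM final P450-Glo Luciferin-IPA for 3 h; One-Glo luminescence followed.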

Test [16] shares this target. The experiment in a line: Human pregnane X receptor (PXR) activation by small molecules, qHTS assay (AID 1346985). Also: nearly all actives have a fitted effect of over 40% in size. The method in brief: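 DPX-2 cells (HepG2 co-transfected with a PXR response element and a CYP3A4-promoter luciferase construct) were seeded at 2,000 per well, rested 5 hr at 37C, then exposed to DMSO-dissolved compounds for 24 hr. Activation was read as luciferase luminescence.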

In test [17] the target is Cytochrome P450 2D6 (Homo sapiens) (UniProt P10635). The experiment in a line: Cytochrome P450 Family 2 Subfamily D Member 6 (CYP2D6) small molecule antagonists: luciferase reporter qHTS assay (AID 1671196). Also: nearly all actives have a fitted effect of over 50% in size. Also: potency is read from the fitted curve at half-maximal effect. In outline: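 Chemicals tested for interference with CYP2D6 activity; proluciferin substrate, NADPH regeneration, 1 h at room temperature, luminescent detection.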
For orientation: In a reporter assay the amount or activity of a reporter protein is the signal.

A short description of test [18]: qHTS assay to identify small molecule agonists of the TGF-beta/Smad signaling pathway - cell viability counter screen (AID 1346829). Also: top concentration of the series differs between compounds; nearly all actives have a fitted effect of over 45% in size. In outline: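 Here the cytotoxicity of library compounds is measured in SBE-bla HEK 293T cells treated for 5 hr, using CellTiter-Glo added to wells already read for the beta-lactamase reporter.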
The target of test [19] is Thyrotropin-releasing hormone receptor (Homo sapiens) (UniProt P34981). Briefly: qHTS assay to identify small molecule antagonists of the thyrotropin-releasing hormone receptor (TRHR) signaling pathway (AID 1346877; active = well fitted inhibition curve with a large enough effect in the repeat runs, not every such curve was filed as active; also: series mostly up to about 51 µM). The method in brief: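 Overnight-plated (18 h, 37 °C) HEK293 cells expressing TRHR were dye-loaded 2 h, treated with compound, then stimulated with TRH at 1 nM final. Fluorescence intensity was captured every second for 3 min.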

Test [20] shares this target. The experiment in a line: qHTS assay to identify small molecule agonists of the thyrotropin-releasing hormone receptor (TRHR) signaling pathway (AID 1346891; calls by dose curve; also: series mostly up to about 58 µM). In outline:
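Agonist-mode intracellular calcium readout: kinetic fluorescence over 3 min at 1 s intervals after compound addition to TRHR-HEK293 cells (18 h seeded, 2 h dye-loaded at 37 C). Fifteen concentrations, triplicates.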
% is scaled to controls: 0 for no effect and ±100 for the full control effect.

Chain of Progesterone receptor (Homo sapiens) (P06401 whole entry, looked up): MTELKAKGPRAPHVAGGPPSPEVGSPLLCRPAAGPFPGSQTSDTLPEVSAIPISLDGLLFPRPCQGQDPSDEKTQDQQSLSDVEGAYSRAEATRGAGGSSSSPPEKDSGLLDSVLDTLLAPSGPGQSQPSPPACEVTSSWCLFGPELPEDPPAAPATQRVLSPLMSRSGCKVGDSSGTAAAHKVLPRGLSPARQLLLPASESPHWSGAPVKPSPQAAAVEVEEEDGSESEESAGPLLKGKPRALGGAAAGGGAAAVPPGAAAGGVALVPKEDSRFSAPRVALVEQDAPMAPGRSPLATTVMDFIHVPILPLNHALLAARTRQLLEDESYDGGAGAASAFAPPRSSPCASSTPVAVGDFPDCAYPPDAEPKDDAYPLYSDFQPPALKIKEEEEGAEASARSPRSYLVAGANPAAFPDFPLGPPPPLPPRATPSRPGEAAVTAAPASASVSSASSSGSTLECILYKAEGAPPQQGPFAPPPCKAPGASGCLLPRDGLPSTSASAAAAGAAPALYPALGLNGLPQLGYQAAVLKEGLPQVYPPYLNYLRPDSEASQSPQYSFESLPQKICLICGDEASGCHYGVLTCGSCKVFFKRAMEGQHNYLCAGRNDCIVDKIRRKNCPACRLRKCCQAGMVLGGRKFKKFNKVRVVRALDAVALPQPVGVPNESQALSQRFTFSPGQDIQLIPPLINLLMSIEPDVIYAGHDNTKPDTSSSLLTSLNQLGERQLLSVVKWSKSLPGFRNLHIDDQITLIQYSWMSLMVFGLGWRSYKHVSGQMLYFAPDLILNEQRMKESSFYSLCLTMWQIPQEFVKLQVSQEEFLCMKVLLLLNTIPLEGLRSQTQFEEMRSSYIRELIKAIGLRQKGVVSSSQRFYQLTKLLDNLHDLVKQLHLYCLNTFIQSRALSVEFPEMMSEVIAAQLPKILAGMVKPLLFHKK
Chain of Thyrotropin-releasing hormone receptor (Homo sapiens) (P34981 whole entry, looked up): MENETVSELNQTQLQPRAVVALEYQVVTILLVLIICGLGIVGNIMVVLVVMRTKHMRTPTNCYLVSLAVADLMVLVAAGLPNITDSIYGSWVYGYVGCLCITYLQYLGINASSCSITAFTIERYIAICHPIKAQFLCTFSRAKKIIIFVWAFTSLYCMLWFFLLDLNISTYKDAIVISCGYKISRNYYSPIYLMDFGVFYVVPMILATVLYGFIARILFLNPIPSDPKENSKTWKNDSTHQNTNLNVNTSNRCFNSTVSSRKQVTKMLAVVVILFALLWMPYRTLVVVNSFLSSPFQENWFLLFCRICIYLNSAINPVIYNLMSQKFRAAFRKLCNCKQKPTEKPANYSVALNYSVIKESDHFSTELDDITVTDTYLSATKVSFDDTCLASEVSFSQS
Chain of Nuclear receptor subfamily 1 group I member 2 (Homo sapiens) (O75469 whole entry, looked up): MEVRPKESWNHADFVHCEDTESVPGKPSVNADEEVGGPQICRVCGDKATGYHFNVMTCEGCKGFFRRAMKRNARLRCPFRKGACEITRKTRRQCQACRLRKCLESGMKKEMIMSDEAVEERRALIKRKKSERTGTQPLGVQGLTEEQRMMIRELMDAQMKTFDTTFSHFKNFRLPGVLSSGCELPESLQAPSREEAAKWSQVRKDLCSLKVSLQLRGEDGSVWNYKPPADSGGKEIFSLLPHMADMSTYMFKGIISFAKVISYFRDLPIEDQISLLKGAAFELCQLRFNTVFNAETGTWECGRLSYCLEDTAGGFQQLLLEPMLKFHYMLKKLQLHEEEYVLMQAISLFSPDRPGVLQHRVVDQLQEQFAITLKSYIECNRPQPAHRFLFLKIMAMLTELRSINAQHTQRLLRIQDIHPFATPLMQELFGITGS
Chain of Cytochrome P450 2D6 (Homo sapiens) (P10635 whole entry, looked up): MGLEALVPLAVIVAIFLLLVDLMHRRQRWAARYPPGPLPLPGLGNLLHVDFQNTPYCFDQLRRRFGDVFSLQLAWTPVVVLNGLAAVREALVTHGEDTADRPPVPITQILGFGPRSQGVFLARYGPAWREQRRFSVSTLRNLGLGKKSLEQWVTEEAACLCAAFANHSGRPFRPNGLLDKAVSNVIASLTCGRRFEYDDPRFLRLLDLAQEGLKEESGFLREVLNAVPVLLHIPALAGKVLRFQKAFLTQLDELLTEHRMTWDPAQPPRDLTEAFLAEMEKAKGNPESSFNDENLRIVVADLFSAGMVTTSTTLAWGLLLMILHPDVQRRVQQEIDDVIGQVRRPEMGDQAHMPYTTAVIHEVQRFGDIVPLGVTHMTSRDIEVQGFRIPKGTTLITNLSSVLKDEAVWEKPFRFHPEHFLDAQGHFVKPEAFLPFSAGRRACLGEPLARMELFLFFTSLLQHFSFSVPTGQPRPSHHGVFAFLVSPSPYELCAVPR
Chain of Nuclear receptor subfamily 1 group I member 2 (Rattus norvegicus) (Q9R1A7 whole entry, looked up): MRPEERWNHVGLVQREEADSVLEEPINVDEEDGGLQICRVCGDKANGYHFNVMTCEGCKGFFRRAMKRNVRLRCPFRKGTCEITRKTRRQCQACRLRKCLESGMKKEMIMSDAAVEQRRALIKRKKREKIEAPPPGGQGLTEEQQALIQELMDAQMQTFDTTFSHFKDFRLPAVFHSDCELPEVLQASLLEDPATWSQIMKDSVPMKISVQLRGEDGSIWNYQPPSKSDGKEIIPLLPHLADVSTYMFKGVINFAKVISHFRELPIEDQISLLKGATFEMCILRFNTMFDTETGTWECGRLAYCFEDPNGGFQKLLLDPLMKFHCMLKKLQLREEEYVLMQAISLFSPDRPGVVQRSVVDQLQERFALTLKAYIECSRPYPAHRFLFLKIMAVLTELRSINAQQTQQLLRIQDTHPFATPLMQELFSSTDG

With `N=C(N=C(N)N)N1CCOCC1`, the Potency result in test [1], in test [3], in test [4], in test [5], in [6] and in [8] was “inactive” throughout. For the same compound, the Potency result in [10], in test [11], in test [12], in test [13], in [15] and in test [16] was “inactive” each time. The Potency entry in [17] is “inactive”. Further, the compound was called inactive in test [2], in [7] and in test [9]. In addition, the max activation in test [14] is -1.18%.

For the compound `CN(C)CC[C@@H](c1ccc(Br)cc1)c1ccccn1`, the Potency result in [1], in [3], in [5], in test [6], in test [10] and in test [11] was “inactive” throughout. In addition, the Potency entry in [12], in test [13] and in test [16] was “inactive” throughout. Besides, the outcome in test [2], in test [7] and in test [9] was inactive. Besides, the Potency is 2.66 µM (active) in [4] and 3.89 µM (active) in [17]. Besides, the max activation in [14] was -1.37%.

On to `COc1ccc(OC)c(OC)c1`, for which the Potency result in test [1], in [3], in test [4], in test [6], in test [18] and in test [20] was “inactive” each time. Moreover, the Potency result in [8], in test [10], in [11], in test [13] and in test [17] was “inactive” throughout. Also, the call in test [2], in test [7] and in test [19] was inactive.

Consider `O=C(c1ccccc1)c1ccc2n1CCC2C(=O)O` (centres undefined), for which the Potency result in [1], in [3], in [4], in test [6], in [18] and in [8] was “inactive” in each case. Also, the Potency result in test [10], in test [11], in test [12], in [13], in test [15] and in [16] was “inactive” in each case. For the same compound, the Potency entry in test [17] is “inactive”. In addition, the result in test [2] and in test [9] was inactive. Besides, the max activation in test [14] was 4.49%.

Take `CC1CCc2cc(F)cc3c(=O)c(C(=O)O)cn1c23` (centres undefined): the Potency result in [1], in test [3], in [4], in test [5], in [6] and in test [8] was “inactive” throughout. For the same compound, the Potency entry in [10], in test [11], in test [12] and in test [17] was “inactive” throughout. Also, the result in [2] and in test [9] was inactive.

As to `C1=Cc2ccccc2C1`, the Potency entry in [1], in test [3], in test [4], in [6], in test [18] and in test [20] was “inactive” in each case. The Potency result in test [8], in [10], in test [11], in test [12] and in [13] was “inactive” each time. For the same compound, the outcome in test [2], in test [7], in test [19] and in [9] was inactive.
